Experimental data from PubChem BioAssay (NCI).
Compounds without any hit were thinned out: in the full panel of roughly 83,000, 20% have a hit.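 Percent growth is the endpoint: 0 to 100 indicates growth inhibition (40 means 60% inhibition), 0 means no net growth, and negative values indicate cell death.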 Values without a mark were called inactive. Calls of active or inactive are those of the source.

Each compound was assayed on UACC-62 melanoma (assay: NCI-60 one-dose screen, 48 h (100 = growth as untreated, 0 = no growth, -100 = all killed)). Conditions: 10 µM unless noted.
Method: Growth inhibition of the UACC-62 human tumor cell line is measured as a screen for anti-cancer activity. Cells are grown in 96 well plates and exposed to the test compound for 48 hours. Compounds are tested at a single concentration, which is 10^-5 M for most compounds. The reported endpoint is percent growth (GI% or GIPRCNT), where numbers from 0 - 100% represent growth inhibition, and numbers from -100% - 0 represent cell death. For example, a value of 40 represents 60% growth inhibition. A value of 0 means no net growth occurred over the course of the experiment. A value of -40 indicates 40% of cells at the beginning of the experiment died by the end of the experiment. A value of -100 means all cells are dead at the end of the experiment.
NCI-60 Human Tumor Cell Lines Screen was performed using the standard one-dose NCI protocol, which is described in more detail at https://dtp.cancer.gov/discovery_development/nci-60/default.htm.
Compounds with GIPRCNT values below 10 were considered active. Activity score was based on GIPRCNT using the following formula: […]
Score is 0 for GIPRCNT values of 100 or above, 50 for GIPRCNT values of 0, and 100 for GIPRCNT values of -100.

SMILES	growth
Cc1ccc(-c2c(-c3ccccc3)c(=O)oc3ccc(C)cc23)cc1	76.1%
CCCCCCCCn1ccc2cc(NC(=O)Cn3cc(CN4CCCC4)nn3)ccc21	-82.1% (active)
COc1cccc(C(=O)NCCCNc2cc(-c3cn(-c4ccccc4)nc3-c3cccc(OC)c3)ccn2)c1	26.2%
COC(=O)CCC1=C(C)C2=NC1=CC1=NC(=CC3=NC(=Cc4[nH]c(/c(=C(/C)O)c4C)=C2)C(C(C)=O)=C3C)C(C)=C1CCC(=O)OC	97.2%
Cc1ccc(C(=O)COc2cccc(/C=C3\Oc4ccccc4C3=O)c2)cc1	73.2%
N#CC1=C(NC=O)Oc2c(ccc3ccccc23)C1c1ccccc1 (stereo not given)	30.9%
CCOC(CN=Cc1cc(C)c2[nH]c3ccccc3c2c1C)OCC	71.3%
CC1SC(c2ccc(OCc3ccccc3)cc2)N(NC(=O)C(O)(c2ccccc2)c2ccccc2)C1=O (stereo not given)	63.7%
COc1ccc(/C=N\NC(=O)c2cc(-c3ccc(Br)cc3)n(-c3ccc(S(N)(=O)=O)cc3)n2)cc1	32.3%
c1ccc2cc3nc4cc5ccccc5cc4nc3cc2c1	96.5%
CCSC1=NC2C(N(CC)C(=O)N2CC)N1/N=C/C=C/c1ccccc1[N+](=O)[O-] (stereo not given)	25.5%
C=C(C)[C@@H]1CC=C2c3sc(-c4ccc(C)cc4)nc3C[C@@H](C)[C@]2(C)C1	93.2%
Fc1ccc(CNc2c3ccccc3nc3ccccc23)cc1F	60%
CC(C)(C)c1ccc(/C=C/C(=O)Nc2ccc(O)cc2)cc1	55.1%
Cc1cccc(-c2nc(N(C)c3ccc4ncsc4c3)c3ccccc3n2)n1	50.4%
CN(C)c1ccc(-c2cc(-c3ccc(Nc4nc(Nc5ccc(Cl)cc5)nc(Nc5ccc(Cl)cc5)n4)cc3)no2)cc1	66.2%
CCCCCc1nc2c(c3c1CCCC3)CCCC2	82.2%
COc1ccc(-c2nc(SCC(=O)Nc3nc(-c4ccccc4)cs3)[nH]c(=O)c2C#N)cc1	92.1%
CN(c1ccccc1)c1ccc2c(c1)OCCC21CC1Nc1cnccc1C(=O)O (stereo not given)	62%
N#CCN1C(=O)C2C3=C(CCCC3)SC2N=C1CN1CCCC1 (stereo not given)	83.6%

SMILES	growth
O=C(NCCCNc1cc(-c2cn(-c3ccccc3)nc2-c2cccc(O)c2)ccn1)c1ccccc1	23.6%
Cc1ccc(Nc2ccc(Nc3ccc(C)cc3)c3c2C(=O)c2cccc(O)c2C3=O)cc1	87.1%
C=C1C(=O)O[C@H]2[C@H]1CC/C(COC(=O)C(=O)c1c[nH]c3ccc(OC)cc13)=C\CC[C@@]1(C)O[C@@H]21	-76.6% (active)
COc1cc(/C=C/C(=O)c2c(C)nc3ccccc3c2/C=C/c2ccc(C)cc2)cc(OC)c1OC	25.6%
CC/C=C/C/C=C/C/C=C/C/C=C/C/C=C/C/C=C/CCC(=O)Nc1ccn([C@@H]2O[C@H](CO)[C@@H](O)C2(F)F)c(=O)n1	-12.3% (active)
CN(Cc1cnc2nc(N)nc(N)c2n1)c1ccc(C(=O)N[C@@H](CCc2nn[nH]n2)c2nn[nH]n2)cc1	21.5%
C=CCn1c(C)nc2cc(Nc3nc(N4CCCC4)nc4ccccc34)ccc21	113%
CCc1c2c(nc3ccc(OC(=O)OCc4ccc(B5OC(C)(C)C(C)(C)O5)cc4)cc13)-c1cc3c(c(=O)n1C2)COC(=O)[C@]3(O)CC	-80.8% (active)
COc1ccc(-c2nc3ccc4[nH]ncc4c3c3c2CCCC3)cc1B(O)O	47.1%
CCc1c2c(nc3ccc(OC(=O)NCc4ccc(B5OC(C)(C)C(C)(C)O5)cc4)cc13)-c1cc3c(c(=O)n1C2)COC(=O)[C@]3(O)CC	-80.5% (active)
CCCCCS(=O)(=O)Nc1ccc(C(=O)O)cc1	98.8%
Cc1c(O)cc(-c2cnc(N/N=C\c3ccc(Cl)cc3)s2)c(O)c1C	81.6%
O=C1OC(c2nc3ccccc3s2)=C/C1=C\c1ccc(O)cc1	89.1%
C[C@]12CC[C@@H]3c4cc(OC(F)F)c(O)cc4CC[C@H]3[C@@H]1CC[C@@H]2OS(N)(=O)=O	48%
CCN(CC)c1ccc(C(=O)c2ccc(N(CC)CC)cc2)cc1	37.6%
O=S(=O)(O)c1ccc(N/N=C/c2ccccc2Cl)cc1	111%
NC(=O)c1ccc[n+]([C@@H]2O[C@H](COP(=O)([O-])OP(=O)(O)OC[C@H]3O[C@@H](n4cnc5c(N)ncnc54)[C@H](O)[C@@H]3O)[C@@H](O)[C@H]2O)c1	119%
COc1cc(C2CC(c3ccc(Nc4ccnc5cc(Cl)ccc45)cc3)=NN2C=O)cc(OC)c1OC (stereo not given)	46.3%
COc1cc2ncn3c(=O)c4c5c(sc4nc3c2cc1OC)CCCC5	93.4%
COc1cc2c(cc1-c1c(C)noc1C)ncc1nc(C3CCCCC3)n(C3CCC(OC(F)F)CC3)c12 (stereo not given)	22.3%
